Measurements published in the supplement of paper PMC13392028.
In all, about 4,100 sequences were measured (“RBNS R-value (6-mer enrichment in protein-bound RNA vs input library)”: median about 0.96, highest 2% from about 2.4 on). This excerpt belongs to a sample that is enriched for the highest values.

System: PyIESI-1 RRM domain (Plasmodium yoelii PY17X_0911200 aa 795-956, GST fusion)
Assay: RBNS R-value (6-mer enrichment in protein-bound RNA vs input library) (ratio); higher = stronger binding preference; the methods of the paper give 50 / 100 / 500 nM protein instead
Method: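 RNA Bind-n-Seq: recombinant GST-tagged IESI-1 RRM domain was incubated at room temperature with a random 40-nt in vitro transcribed RNA library at 250, 500 or 1000 nM protein. Bound RNA was pulled down on glutathione beads and sequenced. R-value is the enrichment of each 6-mer in the bound RNA relative to the input library. Each 6-mer sits inside the random 40-mer context, not as an isolated oligo. Values are replicate 1 only.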

| Sequence | RBNS R-value (protein concentration: 250 nM) | RBNS R-value (protein concentration: 500 nM) | RBNS R-value (protein concentration: 1000 nM) |
| --- | --- | --- | --- |
| UUUUGU | 0.927 | 0.945 | 0.932 |
| UCUUCC | 0.978 | 1.01 | 1.03 |
| AGAUAC | 1.02 | 1.09 | 1.09 |
| GAACCU | 1.11 | 1.1 | 1.07 |
| GAUGCG | 2.54 | 2.45 | 2.52 |
| GAUGCC | 2.7 | 2.6 | 2.86 |
| GGUGAG | 0.98 | 0.993 | 0.943 |
| AUUCGC | 1.47 | 1.43 | 1.46 |
| UUUGAU | 6.28 | 5.82 | 6.05 |
| CCGAUG | 2.44 | 2.4 | 2.5 |
| CGAACC | 1.09 | 1.06 | 1.06 |
| CUAAGC | 0.741 | 0.738 | 0.733 |
| CUGACC | 1.23 | 1.22 | 1.27 |
| AUUUAU | 0.824 | 0.83 | 0.836 |
| GGUUCG | 0.887 | 0.904 | 0.88 |
| AUAUGA | 1.78 | 1.74 | 1.84 |
| AUCUGU | 0.889 | 0.916 | 0.89 |
| GAUGCA | 2.66 | 2.5 | 2.68 |
| ACCUCG | 1.08 | 1.06 | 1.06 |
| GAUAGU | 1.39 | 1.41 | 1.45 |
| UAGUGG | 0.775 | 0.827 | 0.76 |
| CACCUG | 1.72 | 1.67 | 1.73 |
| GGGUGU | 0.909 | 0.99 | 0.941 |
| CGAUCC | 1.19 | 1.22 | 1.26 |

| Sequence | RBNS R-value (protein concentration: 250 nM) | RBNS R-value (protein concentration: 500 nM) | RBNS R-value (protein concentration: 1000 nM) |
| --- | --- | --- | --- |
| AGAUAG | 1.08 | 1.1 | 1.11 |
| GAUGAG | 3.25 | 3.07 | 3.06 |
| GAUGUC | 2.55 | 2.44 | 2.5 |
| GAUUAA | 2.47 | 2.37 | 2.56 |
| GAGGAC | 1.09 | 1.06 | 1.02 |
| CAUUAG | 0.57 | 0.593 | 0.579 |
| CUUAGA | 0.933 | 0.948 | 0.93 |
| UUGUUA | 0.717 | 0.765 | 0.738 |
| UGAUGA | 9.09 | 7.87 | 7.73 |
| CAGUUC | 0.829 | 0.84 | 0.843 |
| GCCCUU | 0.971 | 1.02 | 1.03 |
| CAUGCU | 0.844 | 0.875 | 0.883 |
| AUGAUU | 7.34 | 6.63 | 6.94 |
| CGGGUA | 0.923 | 0.929 | 0.9 |
| UUACGC | 0.784 | 0.803 | 0.805 |
| CAGAUG | 1.85 | 1.83 | 1.93 |
| GUUUGG | 0.834 | 0.866 | 0.813 |
| AAACAA | 0.781 | 0.765 | 0.773 |
| UGAUCG | 1.64 | 1.68 | 1.74 |
| CAAGGA | 1 | 0.973 | 0.963 |
| CUCACG | 0.951 | 0.969 | 0.993 |
| UUUUGC | 1.25 | 1.28 | 1.3 |
| AUAGUC | 0.632 | 0.65 | 0.627 |
| AUAUAA | 0.522 | 0.55 | 0.539 |

| Sequence | RBNS R-value (protein concentration: 250 nM) | RBNS R-value (protein concentration: 500 nM) | RBNS R-value (protein concentration: 1000 nM) |
| --- | --- | --- | --- |
| AAGGCU | 0.979 | 0.991 | 0.95 |
| UAUGGG | 0.863 | 0.942 | 0.916 |
| AGGAUA | 0.874 | 0.876 | 0.848 |
| GAUGUG | 3.46 | 3.14 | 3.14 |
| CGUCGU | 0.673 | 0.674 | 0.653 |
| AAUUGU | 0.811 | 0.836 | 0.821 |
| GUGAAG | 0.939 | 0.946 | 0.891 |
| UGUUUC | 0.901 | 0.972 | 0.97 |
| UAUGCG | 0.859 | 0.856 | 0.873 |
| AAUCAC | 0.701 | 0.714 | 0.718 |
| AACCAG | 0.915 | 0.9 | 0.923 |
| CGAUAC | 1.26 | 1.34 | 1.39 |
| CAUUAC | 0.471 | 0.51 | 0.491 |
| UAUUUA | 0.42 | 0.445 | 0.418 |
| CGAUUA | 1.73 | 1.79 | 1.94 |
| GGUGAU | 2.66 | 2.69 | 2.75 |
| GGAUUG | 1.22 | 1.22 | 1.15 |
| GAUAGC | 2.53 | 2.39 | 2.48 |
| AGCCUG | 1.33 | 1.33 | 1.36 |
| AUACCA | 0.709 | 0.723 | 0.733 |
| AGGAUU | 1.06 | 1.04 | 0.995 |
| GAUAUA | 1.32 | 1.36 | 1.53 |
| CAUUCC | 0.948 | 0.975 | 0.997 |
| CUCUGA | 1.97 | 1.91 | 1.94 |

| Sequence | RBNS R-value (protein concentration: 250 nM) | RBNS R-value (protein concentration: 500 nM) | RBNS R-value (protein concentration: 1000 nM) |
| --- | --- | --- | --- |
| UCUGAA | 1.01 | 1.03 | 0.99 |
| AUUGAG | 1.23 | 1.24 | 1.21 |
| CGAAUG | 1.41 | 1.37 | 1.35 |
| GAAAGG | 1.1 | 1.08 | 1.01 |
| UUUGUU | 0.893 | 0.907 | 0.907 |
| ACGAAC | 0.96 | 0.939 | 0.926 |
| AGCUGA | 1.72 | 1.68 | 1.68 |
| AUGAUA | 4.79 | 4.63 | 5.14 |
| GCUACU | 0.838 | 0.861 | 0.829 |
| CAUGAG | 0.978 | 0.984 | 0.979 |
| GAUGUA | 2.51 | 2.41 | 2.52 |
| AAUGAG | 1.03 | 1.07 | 1.04 |
| ACGAAU | 0.896 | 0.896 | 0.865 |
| UGCGCU | 1.27 | 1.25 | 1.26 |
| GAUUAC | 2.72 | 2.65 | 2.82 |
| CACACU | 0.829 | 0.834 | 0.839 |
| UGCUGA | 2.04 | 1.98 | 1.99 |
| GAUGCU | 2.48 | 2.42 | 2.51 |
| ACCGCG | 1.03 | 1.03 | 1.04 |
| GUGGCG | 0.953 | 0.954 | 0.937 |
| UAUGCC | 0.797 | 0.84 | 0.861 |
| UAUUCU | 0.707 | 0.731 | 0.734 |
